Holding throughout (assay): DAPPL (digital affinity profiling via proximity ligation, sequencing); 10 mM Tris-HCl pH 7.5, 50 mM NaCl, 1 mM DTT, 4% glycerol, room temperature, 30 min; GST-TFs on glutathione beads, 16-mer random dsDNA library, 0.1% formaldehyde crosslink after washing; high values mean tight binding
Common to all, as to conditions: protein: recombinant; tags: N-terminal GST; dsDNA, one strand shown

The target of experiment [1] is T1, FLI1 (Homo sapiens, UniProt Q01543 1-452).
T1 sequence: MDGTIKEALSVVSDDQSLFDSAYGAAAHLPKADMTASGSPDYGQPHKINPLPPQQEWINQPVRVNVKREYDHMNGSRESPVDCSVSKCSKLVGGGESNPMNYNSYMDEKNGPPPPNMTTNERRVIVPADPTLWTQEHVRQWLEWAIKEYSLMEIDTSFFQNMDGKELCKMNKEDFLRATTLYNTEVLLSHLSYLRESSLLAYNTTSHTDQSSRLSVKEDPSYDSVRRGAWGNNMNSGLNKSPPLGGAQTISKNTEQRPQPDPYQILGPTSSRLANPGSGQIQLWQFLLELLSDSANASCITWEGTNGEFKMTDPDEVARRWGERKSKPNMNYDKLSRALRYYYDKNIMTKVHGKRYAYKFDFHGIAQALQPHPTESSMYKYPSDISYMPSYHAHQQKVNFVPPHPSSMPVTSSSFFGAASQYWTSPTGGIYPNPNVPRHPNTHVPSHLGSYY
Put shortly: (§1)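 Binding signal is each hexamer's read frequency for a factor divided by its frequency in the tag-only sample. The factors were GST-fused human transcription factors from yeast, captured on glutathione beads, DNA-barcoded and pooled with that sample. Pools were incubated with 200 nmole of a random double-stranded 16-mer DNA library in Tris/NaCl/DTT/glycerol buffer at room temperature for 30 min, then washed, crosslinked with 0.1% formaldehyde, proximity-ligated with BsaI/T4 ligase (1 h, 37 °C), PCR-amplified and sequenced on an Illumina NextSeq500.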

Experiment [2] deals with T2, ELK1 (Homo sapiens, UniProt P19419 1-428).
T2 sequence: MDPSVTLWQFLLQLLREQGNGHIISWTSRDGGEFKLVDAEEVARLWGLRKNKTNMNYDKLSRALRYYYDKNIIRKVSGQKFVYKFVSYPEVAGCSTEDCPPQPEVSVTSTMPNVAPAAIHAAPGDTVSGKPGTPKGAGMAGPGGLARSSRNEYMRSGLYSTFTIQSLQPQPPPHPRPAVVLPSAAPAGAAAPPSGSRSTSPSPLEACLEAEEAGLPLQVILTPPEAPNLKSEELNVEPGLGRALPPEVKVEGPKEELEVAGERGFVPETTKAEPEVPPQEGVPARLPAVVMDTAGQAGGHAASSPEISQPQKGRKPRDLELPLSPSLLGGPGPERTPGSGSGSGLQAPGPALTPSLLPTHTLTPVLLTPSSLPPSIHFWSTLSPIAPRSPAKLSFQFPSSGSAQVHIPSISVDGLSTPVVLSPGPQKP
Put shortly:
as §1

Experiment [3] concerns the target T3, GABPA (Homo sapiens, UniProt Q06546 1-454).
T3 sequence: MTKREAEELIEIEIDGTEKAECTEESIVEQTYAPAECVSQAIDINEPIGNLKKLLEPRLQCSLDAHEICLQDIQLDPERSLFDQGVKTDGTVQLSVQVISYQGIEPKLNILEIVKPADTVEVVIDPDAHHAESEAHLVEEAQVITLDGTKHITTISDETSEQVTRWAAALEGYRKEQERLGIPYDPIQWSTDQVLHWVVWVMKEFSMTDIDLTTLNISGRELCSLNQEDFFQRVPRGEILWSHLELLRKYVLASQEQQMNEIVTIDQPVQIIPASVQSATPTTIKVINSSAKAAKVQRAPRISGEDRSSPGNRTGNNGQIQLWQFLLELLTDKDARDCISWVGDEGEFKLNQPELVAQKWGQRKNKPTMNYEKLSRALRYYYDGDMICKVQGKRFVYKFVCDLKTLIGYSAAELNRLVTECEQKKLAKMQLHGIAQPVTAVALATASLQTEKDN
The method, boiled down: as §1

In experiment [4] the target is T4, ERG (Homo sapiens, UniProt P11308 1-479).
T4 sequence: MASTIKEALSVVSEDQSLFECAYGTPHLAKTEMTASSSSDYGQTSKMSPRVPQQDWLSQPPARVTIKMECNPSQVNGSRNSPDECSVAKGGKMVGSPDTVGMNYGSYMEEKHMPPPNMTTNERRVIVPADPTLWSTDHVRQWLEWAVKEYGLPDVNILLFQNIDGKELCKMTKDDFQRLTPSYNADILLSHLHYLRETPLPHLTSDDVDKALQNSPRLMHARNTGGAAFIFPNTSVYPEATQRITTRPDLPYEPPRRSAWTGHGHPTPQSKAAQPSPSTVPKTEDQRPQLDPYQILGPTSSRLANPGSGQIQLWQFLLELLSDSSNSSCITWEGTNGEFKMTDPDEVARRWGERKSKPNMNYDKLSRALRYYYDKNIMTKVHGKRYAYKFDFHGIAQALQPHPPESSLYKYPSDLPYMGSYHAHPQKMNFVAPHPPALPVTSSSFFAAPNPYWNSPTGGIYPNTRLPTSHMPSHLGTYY
The method, boiled down: as §1

Experiment [5] concerns the target ELF1 (Homo sapiens, UniProt P32519 1-619). Put shortly: as §1
Experiment [6] addresses T5, EHF (Homo sapiens, UniProt Q9NZC4 1-300).
T5 sequence: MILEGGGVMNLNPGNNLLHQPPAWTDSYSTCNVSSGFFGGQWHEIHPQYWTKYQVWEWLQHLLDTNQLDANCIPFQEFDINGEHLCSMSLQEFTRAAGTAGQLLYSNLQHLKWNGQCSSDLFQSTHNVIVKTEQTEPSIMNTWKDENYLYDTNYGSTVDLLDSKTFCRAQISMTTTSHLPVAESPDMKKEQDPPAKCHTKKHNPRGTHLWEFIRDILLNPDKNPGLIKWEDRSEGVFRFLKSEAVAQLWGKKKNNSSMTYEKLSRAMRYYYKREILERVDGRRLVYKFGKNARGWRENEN
The method, boiled down: as §1

The target in experiment [7] is SPI1 (Homo sapiens, UniProt P17947 1-270). Put shortly:
as §1

Experiment [8] deals with SPIB (Homo sapiens, UniProt Q01892 1-262). The method, boiled down:
as §1

Experiment [9] concerns the target T6, ELK3 (Homo sapiens, UniProt P41970 1-407).
T6 sequence: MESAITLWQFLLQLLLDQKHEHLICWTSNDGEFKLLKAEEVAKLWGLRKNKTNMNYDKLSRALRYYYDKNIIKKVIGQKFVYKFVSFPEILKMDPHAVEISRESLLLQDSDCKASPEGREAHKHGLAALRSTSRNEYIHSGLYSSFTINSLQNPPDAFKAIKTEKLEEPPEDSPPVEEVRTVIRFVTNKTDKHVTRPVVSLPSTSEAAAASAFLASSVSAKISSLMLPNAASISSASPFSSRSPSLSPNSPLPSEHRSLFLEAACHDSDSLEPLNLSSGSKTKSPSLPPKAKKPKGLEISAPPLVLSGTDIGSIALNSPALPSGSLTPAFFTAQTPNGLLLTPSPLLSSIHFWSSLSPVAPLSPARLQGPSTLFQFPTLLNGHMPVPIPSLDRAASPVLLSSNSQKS
Put shortly: as §1

Chain of ELF1 (P32519 whole entry): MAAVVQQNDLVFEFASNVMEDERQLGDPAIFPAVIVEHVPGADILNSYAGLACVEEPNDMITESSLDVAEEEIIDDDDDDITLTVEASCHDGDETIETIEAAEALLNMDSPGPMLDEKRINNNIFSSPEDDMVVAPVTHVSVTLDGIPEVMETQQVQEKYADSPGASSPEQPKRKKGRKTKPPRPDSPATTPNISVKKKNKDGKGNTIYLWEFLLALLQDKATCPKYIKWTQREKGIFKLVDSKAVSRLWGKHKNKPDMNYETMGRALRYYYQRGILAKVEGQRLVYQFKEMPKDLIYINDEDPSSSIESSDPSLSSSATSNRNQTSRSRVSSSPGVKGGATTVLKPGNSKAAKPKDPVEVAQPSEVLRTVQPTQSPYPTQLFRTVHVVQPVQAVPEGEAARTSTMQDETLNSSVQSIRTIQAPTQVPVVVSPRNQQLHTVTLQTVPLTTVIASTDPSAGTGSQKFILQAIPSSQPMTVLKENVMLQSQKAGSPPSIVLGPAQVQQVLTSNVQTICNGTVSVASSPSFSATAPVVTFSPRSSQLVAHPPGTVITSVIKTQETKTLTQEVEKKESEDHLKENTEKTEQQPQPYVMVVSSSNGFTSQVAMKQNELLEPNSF
Chain of SPIB (Q01892 whole entry): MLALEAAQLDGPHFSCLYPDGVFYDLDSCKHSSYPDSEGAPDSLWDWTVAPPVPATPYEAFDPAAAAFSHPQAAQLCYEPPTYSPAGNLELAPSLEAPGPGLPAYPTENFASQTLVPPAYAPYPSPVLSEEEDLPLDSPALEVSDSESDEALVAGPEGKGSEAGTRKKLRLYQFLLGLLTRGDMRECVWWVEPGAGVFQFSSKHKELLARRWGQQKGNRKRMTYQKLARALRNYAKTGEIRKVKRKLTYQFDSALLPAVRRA

As to ATGGCC, the binding signal in [1] is 1.31 fold enrichment (6-mer frequency, TF over GST control); in [2], 1.42 fold enrichment (6-mer frequency, TF over GST control); in experiment [3] it was 1.45 fold enrichment (6-mer frequency, TF over GST control); in experiment [4], 1.46 fold enrichment (6-mer frequency, TF over GST control); in [5], 1.35 fold enrichment (6-mer frequency, TF over GST control); in experiment [6], 1.27 fold enrichment (6-mer frequency, TF over GST control). For the same sequence, the binding signal was 1.37 fold enrichment (6-mer frequency, TF over GST control) in experiment [7]; 1.39 fold enrichment (6-mer frequency, TF over GST control) in [8]; 1.24 fold enrichment (6-mer frequency, TF over GST control) in experiment [9].
For the sequence CTAATG, the binding signal in experiment [1] was 1.34 fold enrichment (6-mer frequency, TF over GST control); in experiment [2] it was 1.22 fold enrichment (6-mer frequency, TF over GST control); in [3], 1.26 fold enrichment (6-mer frequency, TF over GST control); in experiment [4], 1.18 fold enrichment (6-mer frequency, TF over GST control); in experiment [5], 1.23 fold enrichment (6-mer frequency, TF over GST control); in [6] it was 1.28 fold enrichment (6-mer frequency, TF over GST control). The binding signal is 1.26 fold enrichment (6-mer frequency, TF over GST control) in experiment [7]; 1.26 fold enrichment (6-mer frequency, TF over GST control) in [8]; 1.46 fold enrichment (6-mer frequency, TF over GST control) in [9].
Regarding CAATCC, the binding signal was 1.17 fold enrichment (6-mer frequency, TF over GST control) in [1]; 1.19 fold enrichment (6-mer frequency, TF over GST control) in experiment [2]; 1.26 fold enrichment (6-mer frequency, TF over GST control) in experiment [3]; 1.24 fold enrichment (6-mer frequency, TF over GST control) in [4]; 1.22 fold enrichment (6-mer frequency, TF over GST control) in [5]; 1.07 fold enrichment (6-mer frequency, TF over GST control) in [6]. Moreover, the binding signal is 1.12 fold enrichment (6-mer frequency, TF over GST control) in [7]; 1.2 fold enrichment (6-mer frequency, TF over GST control) in experiment [8]; 1.08 fold enrichment (6-mer frequency, TF over GST control) in experiment [9].
As to AACACT, the binding signal was 1.27 fold enrichment (6-mer frequency, TF over GST control) in experiment [1]; 1.38 fold enrichment (6-mer frequency, TF over GST control) in experiment [2]; 1.32 fold enrichment (6-mer frequency, TF over GST control) in experiment [3]; 1.31 fold enrichment (6-mer frequency, TF over GST control) in experiment [4]; 1.32 fold enrichment (6-mer frequency, TF over GST control) in experiment [5]; 1.35 fold enrichment (6-mer frequency, TF over GST control) in experiment [6]. Further, the binding signal in [7] is 1.36 fold enrichment (6-mer frequency, TF over GST control); in experiment [8], 1.31 fold enrichment (6-mer frequency, TF over GST control); in experiment [9] it was 1.23 fold enrichment (6-mer frequency, TF over GST control).
On to ATAATC, for which the binding signal is 1.17 fold enrichment (6-mer frequency, TF over GST control) in [1]; 1.16 fold enrichment (6-mer frequency, TF over GST control) in [2]; 1.14 fold enrichment (6-mer frequency, TF over GST control) in experiment [3]; 1.13 fold enrichment (6-mer frequency, TF over GST control) in experiment [4]; 1.07 fold enrichment (6-mer frequency, TF over GST control) in experiment [5]; 1.14 fold enrichment (6-mer frequency, TF over GST control) in experiment [6]. Moreover, the binding signal in experiment [7] was 1.1 fold enrichment (6-mer frequency, TF over GST control); in experiment [8] it was 1.08 fold enrichment (6-mer frequency, TF over GST control); in [9], 1.17 fold enrichment (6-mer frequency, TF over GST control).
Turning to CCACTA, the binding signal in [1] is 1.1 fold enrichment (6-mer frequency, TF over GST control); in experiment [2] it was 1.14 fold enrichment (6-mer frequency, TF over GST control); in experiment [3], 1.14 fold enrichment (6-mer frequency, TF over GST control); in [4], 1.08 fold enrichment (6-mer frequency, TF over GST control); in experiment [5], 1.13 fold enrichment (6-mer frequency, TF over GST control); in [6], 1.06 fold enrichment (6-mer frequency, TF over GST control). For the same sequence, the binding signal in [7] is 1.04 fold enrichment (6-mer frequency, TF over GST control); in experiment [8] it was 1.04 fold enrichment (6-mer frequency, TF over GST control); in experiment [9], 1.22 fold enrichment (6-mer frequency, TF over GST control).
AATTTC: the binding signal was 1.65 fold enrichment (6-mer frequency, TF over GST control) in experiment [1]; 1.59 fold enrichment (6-mer frequency, TF over GST control) in experiment [2]; 1.75 fold enrichment (6-mer frequency, TF over GST control) in experiment [3]; 1.94 fold enrichment (6-mer frequency, TF over GST control) in experiment [4]; 1.6 fold enrichment (6-mer frequency, TF over GST control) in experiment [5]; 1.77 fold enrichment (6-mer frequency, TF over GST control) in experiment [6]. The binding signal is 1.47 fold enrichment (6-mer frequency, TF over GST control) in experiment [7]; 1.85 fold enrichment (6-mer frequency, TF over GST control) in [8]; 1.79 fold enrichment (6-mer frequency, TF over GST control) in [9].
With TTCGTT, the binding signal in experiment [1] was 1.33 fold enrichment (6-mer frequency, TF over GST control); in experiment [2], 1.4 fold enrichment (6-mer frequency, TF over GST control); in experiment [3], 1.33 fold enrichment (6-mer frequency, TF over GST control); in experiment [4], 1.25 fold enrichment (6-mer frequency, TF over GST control); in experiment [5], 1.32 fold enrichment (6-mer frequency, TF over GST control); in experiment [6], 1.36 fold enrichment (6-mer frequency, TF over GST control). Also, the binding signal was 1.29 fold enrichment (6-mer frequency, TF over GST control) in [7]; 1.33 fold enrichment (6-mer frequency, TF over GST control) in experiment [8]; 1.24 fold enrichment (6-mer frequency, TF over GST control) in experiment [9].

The values are drawn from PMC7862700, “An all-to-all approach to the identification of sequence-specific readers for epigenetic DNA modifications on cytosine”.
